High-throughput results as filed in PubChem BioAssay.
Most compounds without a hit are left out; they make up all but 20% or so of the library.
CHX counter: Cycloheximide Counterscreen for Small Molecule Inhibitors of Shiga Toxin; cell reporter, cycloheximide protein synthesis inhibition counterscreen; max response, %; 300,000 tested, 12% active; AID 2314, 2010; in the data active means max response mostly above about 13%, no sharp cut-off; inactive means mostly below about 14%; further: read at 38.3 µM for the half of the compounds with a filed dose; 0% is about no effect
Shiga toxin inh: A qHTS for Small Molecule Inhibitors of Shiga Toxin. inhibition, % at 38.7 µM. 290,000 tested, 9.2% active. Vero cells, Shiga toxin protein synthesis inhibition reporter; in the data active means inhibition mostly above about 28%, no sharp cut-off; inactive means mostly below about 43%; further: 0% is about no effect
HCMV inh: qHTS Assay for inhibitors of the human cytomegalovirus (HCMV); HFF cells, HCMV-luciferase reporter, 72 h; hits give low values; activity change, negative = inhibition, % at 57.5 µM; 410,000 tested, 4.5% active; in the data active means activity change below about -60%; inconclusive means no clear call, values can overlap the other calls; inactive means above about -39%; further: on the % scale 0 is the no-effect control and ±100 the full control effect
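Inhibition of viral replication was scored as loss of reporter luminescence in HFFs infected with HCMV-luciferase (MOI 1 PFU/cell) for 72 h; compounds tested at 2 doses, normalized to buffer and Salinomycin controls.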
Pf growth 96h: Primary qHTS for delayed death inhibitors of the malarial parasite plastid, 96 hour incubation; P. falciparum luciferase reporter growth, 96 h; Potency, µM (series often up to 28.7 µM), without a hit: top-dose activity change, negative = inhibition, hits mostly inhibitors; 320,000 tested, 6.9% active; AID 504834, 2011; further: potency means the concentration at half of the fitted maximal effect; on the % scale 0 is the no-effect control and ±100 the full control effect
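Delayed-death screen, second-generation endpoint: infected erythrocytes, 2% hematocrit, 0.05% parasitemia final; 96 hours at 37 C, 5% CO2; luciferase detection reagent; luminescence decrease equals reduced growth.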
Pf growth 48h: Primary qHTS for delayed death inhibitors of the malarial parasite plastid, 48 hour incubation. P. falciparum luciferase growth in erythrocytes, 48 h. 310,000 tested, 5.9% active. Potency, µM (doses to about 28.7 µM), without a hit: at the top dose activity change, negative = inhibition, usual class: inhibitors; further: potency means the concentration at half of the fitted maximal effect; on the % scale 0 is the no-effect control and ±100 the full control effect
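Read-out is firefly luciferase luminescence from an integrated reporter in P. falciparum, so falling signal marks reduced parasite growth. Infected erythrocytes were at 2% hematocrit and 0.1% parasitemia (final) in Albumax-supplemented RPMI 1640.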
An asterisk follows results filed as active. Unless noted, the call rests on the fitted dose curve; in most records, active means well fitted inhibition curve with a large enough effect; inconclusive means small, poorly fitted or top-dose-only effect, or another doubt; inactive means no such curve, though single readings can be large or run the other way.

COc1ccc(NC(=O)CCCSc2ccccc2)cc1S(N)(=O)=O was read as CHX counter -10, Shiga toxin inh -6, HCMV inh inconclusive, Pf growth 96h inconclusive and Pf growth 48h inconclusive.
Screening O=C(CSc1ncc(-c2ccccc2)n1CC1CCCO1)N1CCCCC1 (configuration not stated) returned CHX counter 11, Shiga toxin inh 30, HCMV inh 26, Pf growth 96h inconclusive and Pf growth 48h inconclusive.
O=C(CSc1nnc(CNC(=O)c2cccs2)o1)Nc1ccc(Br)cc1 was read as CHX counter 1, Shiga toxin inh 2, HCMV inh -10, Pf growth 96h 13µM* and Pf growth 48h 7%.
`O=C(C[C@H]1C/C=C\C[C@@H](Cc2ccc(F)cc2)C(=O)O[C@H](c2ccccc2)CNC1=O)NCCO` gave HCMV inh -38.
For CCOC(=O)C1C(=O)CC(C)(O)C(C(=O)OCC)C1c1ccc(NC(C)=O)cc1 (configuration not stated) the results were CHX counter -6, Shiga toxin inh 12, HCMV inh -32, Pf growth 96h inconclusive and Pf growth 48h 6%.
Screening CC(=O)OC(c1nc2ccccc2c(=O)n1C1CC2(OC1=O)c1ccccc1N1C(=O)C(C)(C)N(O)C12)C(C)C (configuration not stated) returned CHX counter 2, Shiga toxin inh -3, HCMV inh -11, Pf growth 96h 10µM* and Pf growth 48h 2.1µM*.
For CC#C[C@@H](CC)c1ccc2ccn(C)c2c1 the results were HCMV inh -11, Pf growth 96h inconclusive and Pf growth 48h inconclusive.
Screening CCN(CC)S(=O)(=O)c1cccc(C(=O)Nc2ccc(S(=O)(=O)NC3=NCCCCC3)cc2)c1 returned HCMV inh -62*, Pf growth 96h 6.6µM* and Pf growth 48h inconclusive.
Screening CCN(CC)c1ccc(/C=N/NC(=O)c2ccc(Br)o2)cc1 returned CHX counter 33*, Shiga toxin inh 38*, HCMV inh -27, Pf growth 96h inconclusive and Pf growth 48h -11%.
`Cc1cc(C(=O)CSc2nc3ccc(Cl)cc3[nH]2)c(C)n1CC1CCCO1` (configuration not stated) gave CHX counter 13, Shiga toxin inh 44, HCMV inh -66* and Pf growth 96h inconclusive.
`CCNC(=O)c1cc2c(c(-c3cccc(-c4cccnc4)c3)n1)[C@H](CCO)N(S(C)(=O)=O)C2` gave HCMV inh -32.
Screening O=C(CCC(=O)Nc1ccccc1)NNC(=O)COc1ccccc1 returned CHX counter -3, Shiga toxin inh -7, HCMV inh 2, Pf growth 96h 17% and Pf growth 48h 11%.
O=C(Nc1sc2c(c1C(=O)N1CCCCC1)CCCC2)c1ccccc1Cl was read as HCMV inh -19.
Cc1ccc(C2=NN(C(=O)CCl)C(c3ccco3)C2)o1 (configuration not stated) was read as CHX counter 14, Shiga toxin inh 26, HCMV inh -100*, Pf growth 96h 6.6µM* and Pf growth 48h 10µM*.
Cc1ccc(C)c(N2CCN(C(=O)C(C)n3nc(C)c4sc5ccccc5c4c3=O)CC2)c1 (configuration not stated) was read as HCMV inh 21.
Screening CN(C)c1ccc(C(c2ccc(N(C)C)cc2)c2ccc([N+](=O)[O-])cc2)cc1 returned CHX counter -3, Shiga toxin inh 4, HCMV inh -16, Pf growth 96h 12µM* and Pf growth 48h -56%.
O=C(CCN1C(=O)/C(=C\c2ccccc2Cl)SC1=S)Nc1cccnc1 was read as CHX counter -4, Shiga toxin inh 0, HCMV inh -15, Pf growth 96h inconclusive and Pf growth 48h 8%.
O=C(CF)N(O)c1ccc(C=Cc2ccccc2)cc1 was read as HCMV inh -79*.
`CCOc1ccc(N=Nc2ccc(O)c3ncccc23)cc1` gave CHX counter -2, Shiga toxin inh 3, HCMV inh -87*, Pf growth 96h -3% and Pf growth 48h 0.74µM*.
